Results taken from the supplement of paper PMC6555819.

How the values were obtained:
Assay in all cases: PBM binding z-score (relative to random genomic background probes); higher = stronger binding; sequences stand for … in GC…GCGATTGACAGCGTAGAATGAAGG
[1] = test system: PPARg:RXRa DBDmut IVT, anti-RXR (DBD mutation: RXRa K156A/R161A, NR concentration 270 nM, RXRa partner concentration 90 nM)
Summary of the method: (§1)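 Probes were double-stranded and carried 34-nt variable regions with direct-repeat seeds, single-nucleotide variants, half-site ablations and random human genomic background sequences, printed on custom Agilent 4×180K protein-binding microarrays. Arrays were incubated 1 h with ligand-free nuclear receptor dimers in PBS pH 7.4, 2% milk, 0.02% Triton X-100, 1 mM DTT, 0.2 mg/mL BSA and 0.4 mg/ml salmon testes DNA. Antibodies against each partner (one per run) detected binding, and scanned fluorescence was regression-normalized. Binding z-scores use the random background probes as reference.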

[2] = test system: PPARg:RXRa IVT, anti-PPARg (NR concentration 270 nM, RXRa partner concentration 90 nM)
Summary of the method: as §1

[3] = test system: PPARg DBDmut:RXRa IVT, anti-PPARg (DBD mutation: PPARg1 K132A/R137A, NR concentration 270 nM, RXRa partner concentration 90 nM)
Summary of the method: as §1

[4] = test system: PPARg DBDmut IVT, anti-PPARg (DBD mutation: PPARg1 K132A/R137A, NR concentration 270 nM)
Summary of the method: as §1

[5] = test system: PPARg homodimer (NR concentration 180 nM)
Summary of the method: as §1

[6] = test system: PXR:RXRa (NR concentration 270 nM, RXRa partner concentration 90 nM)
Summary of the method: as §1

[7] = test system: PXR homodimer (NR concentration 270 nM)
Summary of the method: as §1

[8] = test system: RARa:RXR (NR concentration 270 nM, RXRa partner concentration 90 nM)
Summary of the method: as §1

[9] = test system: RARa homodimer (NR concentration 270 nM)
Summary of the method: as §1

[10] = test system: RARb:RXRa (NR concentration 270 nM, RXRa partner concentration 90 nM)
Summary of the method: as §1

[11] = test system: RARb homodimer (NR concentration 270 nM)
Summary of the method: as §1

[12] = test system: RARg:RXRa (NR concentration 270 nM, RXRa partner concentration 90 nM)
Summary of the method: as §1

[13] = test system: RARg homodimer (NR concentration 270 nM)
Summary of the method: as §1

[14] = test system: RXRa DBDmut IVT, anti-RXR (DBD mutation: RXRa K156A/R161A, NR concentration 90 nM)
Summary of the method: as §1

[15] = test system: RXRa homodimer (NR concentration 180 nM)
Summary of the method: as §1

[16] = test system: THRa:RXRa (NR concentration 90 nM, RXRa partner concentration 90 nM)
Summary of the method: as §1

[17] = test system: THRa homodimer (NR concentration 90 nM)
Summary of the method: as §1

[18] = test system: VDR homodimer (NR concentration 270 nM)
Summary of the method: as §1

GCTATTAGCTGAAAGGGCAACCGAATGATTCTCG
PBM binding z-score [1]: 0.31
PBM binding z-score [2]: 0.298
PBM binding z-score [3]: -0.309
PBM binding z-score [4]: -0.672
PBM binding z-score [5]: 0.621
PBM binding z-score [6]: 0.34
PBM binding z-score [7]: -0.258
PBM binding z-score [8]: 0.809
PBM binding z-score [9]: -0.61
PBM binding z-score [10]: 1.76
PBM binding z-score [11]: 1.53
PBM binding z-score [12]: 0.817
PBM binding z-score [13]: 0.974
PBM binding z-score [14]: 0.616
PBM binding z-score [15]: 0.703
PBM binding z-score [16]: 0.363
PBM binding z-score [17]: -0.714
PBM binding z-score [18]: -0.0197

AGTCAAAGTTCATCTATGTAACGTAAGATATGCT
PBM binding z-score [1]: 0.144
PBM binding z-score [2]: 2.33
PBM binding z-score [3]: 0.955
PBM binding z-score [4]: 1.14
PBM binding z-score [5]: 3.7
PBM binding z-score [6]: 5.09
PBM binding z-score [7]: 5.26
PBM binding z-score [8]: 3.82
PBM binding z-score [9]: 1.52
PBM binding z-score [10]: 4.89
PBM binding z-score [11]: 3.77
PBM binding z-score [12]: 5.2
PBM binding z-score [13]: 6.01
PBM binding z-score [14]: 4.69
PBM binding z-score [15]: 4.74
PBM binding z-score [16]: 1.92
PBM binding z-score [17]: -0.492
PBM binding z-score [18]: 4.62

CCTAGCAGGCCAATCTGGGTCACTCATGGCTTGA
PBM binding z-score [1]: 4.04
PBM binding z-score [2]: 4.89
PBM binding z-score [3]: -0.176
PBM binding z-score [4]: -0.808
PBM binding z-score [5]: 0.139
PBM binding z-score [6]: 0.641
PBM binding z-score [7]: -0.181
PBM binding z-score [8]: 0.915
PBM binding z-score [9]: -0.68
PBM binding z-score [10]: 1.44
PBM binding z-score [11]: 2.19
PBM binding z-score [12]: 0.859
PBM binding z-score [13]: 1.37
PBM binding z-score [14]: 0.157
PBM binding z-score [15]: 0.53
PBM binding z-score [16]: 3.19
PBM binding z-score [17]: 0.363
PBM binding z-score [18]: 0.00452

CCGAGTAGGTTATGGGGGATTCAGGCAACGGTGA
PBM binding z-score [1]: 4.03
PBM binding z-score [2]: 3.95
PBM binding z-score [3]: 3.42
PBM binding z-score [4]: 4.43
PBM binding z-score [5]: 2.01
PBM binding z-score [6]: 1.17
PBM binding z-score [7]: 1.05
PBM binding z-score [8]: 1.26
PBM binding z-score [9]: 1.69
PBM binding z-score [10]: 1.33
PBM binding z-score [11]: 1.28
PBM binding z-score [12]: 1.3
PBM binding z-score [13]: 1.08
PBM binding z-score [14]: 0.281
PBM binding z-score [15]: 0.959
PBM binding z-score [16]: 1.58
PBM binding z-score [17]: 1.7
PBM binding z-score [18]: 1.12

ACTAGCAGGCGAAGTTTGGGTCACTCAAACAAAG
PBM binding z-score [1]: -0.461
PBM binding z-score [2]: 0.0553
PBM binding z-score [3]: -0.763
PBM binding z-score [4]: -1.05
PBM binding z-score [5]: -0.0559
PBM binding z-score [6]: 0.583
PBM binding z-score [7]: -0.27
PBM binding z-score [8]: 1.15
PBM binding z-score [9]: -0.491
PBM binding z-score [10]: 1.14
PBM binding z-score [11]: 1.48
PBM binding z-score [12]: 0.795
PBM binding z-score [13]: 0.54
PBM binding z-score [14]: -0.3
PBM binding z-score [15]: 0.656
PBM binding z-score [16]: 1.91
PBM binding z-score [17]: 0.813
PBM binding z-score [18]: -0.246

CGACAAAGTTCAAGGTAACGTAACAGAAAGCAGC
PBM binding z-score [1]: 0.277
PBM binding z-score [2]: 1.76
PBM binding z-score [3]: 0.591
PBM binding z-score [4]: 0.507
PBM binding z-score [5]: 2.08
PBM binding z-score [6]: 3.81
PBM binding z-score [7]: 2.44
PBM binding z-score [8]: 3.27
PBM binding z-score [9]: 1.06
PBM binding z-score [10]: 4.89
PBM binding z-score [11]: 3.7
PBM binding z-score [12]: 5.27
PBM binding z-score [13]: 5.99
PBM binding z-score [14]: 4.29
PBM binding z-score [15]: 4.69
PBM binding z-score [16]: 2.8
PBM binding z-score [17]: 1.02
PBM binding z-score [18]: 3.11

CGAACGAGGGCATGAGATGATAGCAAATGCCGAT
PBM binding z-score [1]: 2.91
PBM binding z-score [2]: 1.69
PBM binding z-score [3]: 0.746
PBM binding z-score [4]: -0.282
PBM binding z-score [5]: 0.685
PBM binding z-score [6]: 0.00253
PBM binding z-score [7]: -0.206
PBM binding z-score [8]: 0.422
PBM binding z-score [9]: 0.183
PBM binding z-score [10]: 1.79
PBM binding z-score [11]: 0.674
PBM binding z-score [12]: 1.28
PBM binding z-score [13]: 1.64
PBM binding z-score [14]: 1.82
PBM binding z-score [15]: 0.882
PBM binding z-score [16]: 0.979
PBM binding z-score [17]: -0.224
PBM binding z-score [18]: 0.831
